Measured values: PubChem BioAssay AID1159580 (chemical genetic matrix, 2015)
Several values for one entry are separate records, joined by “and”; a condition that tells them apart may be missing. Identical values can stand only once. Among all 5,500 compounds or so, about 2,000 (36%) were called active. Inconclusive results (about 18%) are left out. No stated cut-off is given here; in the data, active means normalized growth mostly below about 0.91 (no sharp cut-off); inconclusive means no clear call, values can overlap the other calls; inactive means mostly above about 0.92. This is one part of the list.

Assay: chemical genetic growth profiling, strain panel (AID 1159580);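 further: tested at 20 µM; growth read once vehicle control cultures reached saturation at 30 °C; 1 = growth at the plate median or of vehicle wells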
Details: S. cerevisiae deletion strains, growth OD

Measured: normalized growth

O=C1CCC(N2C(=O)c3ccccc3C2=O)C(=O)N1 (stereo unspecified)
inactive: locus YAL013W, strain DEP1, stronger effect = lower value 1.02 and 0.99 | locus YAL021C, strain ccr4, stronger effect = lower value 0.999 | locus YAL026C, strain drs2, stronger effect = lower value 1.01 | locus YAL030W, strain snc1, stronger effect = lower value 1.01 | locus YAL040C, strain CLN3, stronger effect = lower value 1.01 | locus YBL061C, strain skt5, stronger effect = lower value 1.02 | locus YBR009C, strain hhf1, stronger effect = lower value 1.03 | locus YBR021W, strain FUR4, stronger effect = lower value 0.995 | locus YBR023C, strain chs3, stronger effect = lower value 1.03 | locus YBR171W, strain sec66, stronger effect = lower value 1.02 | locus YBR229C, strain ROT2, stronger effect = lower value 1.01 | locus YBR231C, strain swc5, stronger effect = lower value 1.01 | locus YBR279W, strain paf1, stronger effect = lower value 1.03 | locus YCL011C, strain gbp2, stronger effect = lower value 1.03 | locus YCL016C, strain dcc1, stronger effect = lower value 1.03 | locus YCL029C, strain bik1, stronger effect = lower value 0.989 | locus YCL061C, strain MRC1 (second series), stronger effect = lower value 1 | locus YCL061C, strain MRC1, stronger effect = lower value 1.01 | locus YCL069W, strain vba3, stronger effect = lower value 1.02 | locus YCR088W, strain abp1, stronger effect = lower value 1.01 | locus YDL005C, strain med2, stronger effect = lower value 1.01 | locus YDL035C, strain GPR1, stronger effect = lower value 1.02 | locus YDL040C, strain nat1, stronger effect = lower value 1.02 | locus YDL074C, strain BRE1, stronger effect = lower value 1.01 | locus YDL101C, strain DUN1, stronger effect = lower value 1.02 | locus YDL134C, strain PPH21, stronger effect = lower value 1.01 | locus YDL185W, strain tfp1, stronger effect = lower value 0.99 | locus YDL192W, strain arf1, stronger effect = lower value 0.992 | locus YDR001C, strain nth1, stronger effect = lower value 1.02 | locus YDR069C, strain doa4, stronger effect = lower value 1.02 | locus YDR101C, strain arx1, stronger effect = lower value 0.971 | locus YDR137W, strain rgp1, stronger effect = lower value 1.01 | locus YDR150W, strain NUM1, stronger effect = lower value 1.01 | locus YDR159W, strain sac3, stronger effect = lower value 0.974 | locus YDR162C, strain NBP2, stronger effect = lower value 1.04 | locus YDR195W, strain ref2 0.977 | locus YDR297W, strain sur2, stronger effect = lower value 1.01 | locus YDR318W, strain mcm21, stronger effect = lower value 0.977 | locus YDR334W, strain swr1, stronger effect = lower value 1.02 | locus YDR335W, strain msn5, stronger effect = lower value 1.02 | locus YDR363W, strain ESC2, stronger effect = lower value 1 | locus YDR388W, stronger effect = lower value 0.991 | locus YDR392W, strain spt3, stronger effect = lower value 0.958 | locus YDR502C, strain sam2, stronger effect = lower value 0.981 | locus YEL003W, strain gim4, stronger effect = lower value 1.02 | locus YEL037C, strain rad23, stronger effect = lower value 1.02 | locus YEL061C, strain CIN8 (second series), stronger effect = lower value 1.02 | locus YEL061C, strain CIN8, stronger effect = lower value 1.01 | locus YER002W, strain NOP16, stronger effect = lower value 1.01 | locus YER015W, strain faa2, stronger effect = lower value 1.02 | locus YER016W, strain bim1, stronger effect = lower value 1 | locus YER110C, stronger effect = lower value 0.99 | locus YER111C, strain swi4, stronger effect = lower value 1.02 | locus YER155C, strain BEM2 (second series), stronger effect = lower value 0.998 | locus YER155C, strain BEM2, stronger effect = lower value 1 | locus YER167W, strain BCK2, stronger effect = lower value 1.01 | locus YFR010W, strain ubp6, stronger effect = lower value 1.02 | locus YGL078C, strain dbp3, stronger effect = lower value 0.997 | locus YGL086W, strain mad1, stronger effect = lower value 0.985 | locus YGL167C, strain pmr1, stronger effect = lower value 1.02 | locus YGL173C, strain kem1, stronger effect = lower value 1.01 | locus YGL227W, strain vid30, stronger effect = lower value 1.02 | locus YGL240W, strain doc1, stronger effect = lower value 0.986 | locus YGL248W, strain PDE1, stronger effect = lower value 1.01 | locus YGL253W, strain hxk2, stronger effect = lower value 1.01 | locus YGR078C, strain PAC10, stronger effect = lower value 1.02 | locus YGR135W, strain pre9, stronger effect = lower value 0.988 | locus YGR229C, strain SMI1, stronger effect = lower value 1.04 | locus YGR252W, strain gcn5, stronger effect = lower value 0.969 | locus YHR013C, strain ard1, stronger effect = lower value 1.04 | locus YHR027C, strain rpn1, stronger effect = lower value 1.01 | locus YHR030C, strain SLT2, stronger effect = lower value 1 and 0.974 | locus YHR079C, strain IRE1 (second series), stronger effect = lower value 0.981 | locus YHR079C, strain IRE1, stronger effect = lower value 0.971 | locus YHR094C, strain hxt1, stronger effect = lower value 0.994 | locus YHR129C, strain ARP1, stronger effect = lower value 1 | locus YHR142W, strain chs7, stronger effect = lower value 1.04 | locus YHR200W, strain rpn10, stronger effect = lower value 0.986 | locus YIL066C, strain RNR3, stronger effect = lower value 1.01 | locus YIL073C, strain SPO22, stronger effect = lower value 1.01 | locus YIL125W, strain kgd1, stronger effect = lower value 0.997 | locus YIR030C, strain dcg1, stronger effect = lower value 0.994 | locus YJL092W, strain hpr5, stronger effect = lower value 1.02 | locus YJL095W, strain BCK1 (second series), stronger effect = lower value 1.02 | locus YJL095W, strain BCK1, stronger effect = lower value 1.01 and 0.98 | locus YJL115W, strain asf1, stronger effect = lower value 1.01 | locus YJL129C, strain trk1, stronger effect = lower value 1.03 | locus YJL134W, strain LCB3, stronger effect = lower value 1.01 | locus YJL154C, strain vps35, stronger effect = lower value 1.01 | locus YJL164C, strain tpk1, stronger effect = lower value 1.03 | locus YJL166W, strain qcr8, stronger effect = lower value 1.03 | locus YJL168C, strain set2, stronger effect = lower value 0.991 | locus YJL187C, strain SWE1 (second series), stronger effect = lower value 1.01 | locus YJL187C, strain SWE1, stronger effect = lower value 1.01 | locus YJR043C, strain POL32, stronger effect = lower value 0.979 | locus YJR066W, strain TOR1, stronger effect = lower value 0.951
